Assay [1] in a line: Her2 expression decrease, cell viability multiplex – SKBR3 breast tumor cells, AlphaScreen, ATP viability, primary screen (AID 461;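 active = Her2 level under about 52% in both replicate screens, with viability over 70% of control, limit read from the data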;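 as to Her2 level: lower value means less Her2 protein in the cells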;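 as to viability: percent of carrier control wells set as 100% viability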). Particulars: SKBR3 Her2 protein level, 18-24 h, measured here: SKBR3 viability, ATP luminescence, at 10 µM. In general terms: Bead proximity is the source of the signal in Alpha formats.
Assay [2] concerns the target Receptor tyrosine-protein kinase erbB-2 (Homo sapiens) (UniProt P04626). The assay is described as above. The following applies: 18-24 h, at 10 µM, stronger effect = lower value.
The nature of assay [3]: reduced viability of SK-BR-3 breast cancer cells – cell-based, 24 h, human, pilot screen (AID 572;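 active = viability at or below 10% of carrier control in both of two separate runs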;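 also: compound exposure lasted between 18 and 24 h rather than exactly 24 h; 100% = carrier-treated control wells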). Particulars: SK-BR-3 viability, CellTiter-Glo luminescence, at 10 µM, stronger effect = lower value. For orientation: ATP-based viability assays read luminescence as a measure of living cells.
Assay [4] can be described thus: HUVEC growth inhibition – cell-based, human, primary screen (AID 575;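 active = viability at or below 30% in both replicate assays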;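 also: 100% = median of untreated cell wells with 0.1% DMSO on each plate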). Particulars: HUVEC proliferation, CellTiter-Glo luminescence, 72 h; at 10 µM; stronger effect = lower value.
Assay [5] is described as follows: H69AR cell proliferation blockers – human, duplicate replicates, primary screen (AID 580;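 active = viability at or under a set limit in both replicates, limit being median viability minus 3 SD, cut at about 48% in these data, passing the limit was not always enough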;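 also: 100% = mean luminescence of untreated wells and 0% = no signal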). The following applies: H69AR lung tumor cells viability, ATP luminescence, 72 h; at 10 µM; stronger effect = lower value.
Assay [6] can be described thus: MRP1 drug-resistance reversers in H69AR cells – cell-based, doxorubicin co-treatment, pilot screen (AID 601). The following applies: CellTiter-Glo, 72 h, at 10 µM; for differential viability (reversal): stronger effect = higher value.
Assay [7] in a line: yeast transport mutant growth inhibition pilot in 384-well plates, post-Golgi transport modulator project (AID 636; in the data active = inhibition above about 31%). The following applies: absorbance 615 nm, about 18 h, stronger effect = higher value.
Assay [8] can be described thus: growth suppression of yeast trafficking mutant, preliminary HTS, modulators of trafficking downstream of Golgi apparatus project, 1536-format plate, OD 615 nm (AID 637; in the data active = inhibition above about 30%). The following applies: yeast transport mutant growth, absorbance 615 nm, 18 h; stronger effect = higher value.
Assay [9] can be described thus: S. cerevisiae growth inhibition in permissive medium (OD615), pilot counter-assay for S. cerevisiae lifespan shortening project, permissive growth control (AID 705;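 active = growth inhibition above 25% in both replicates, a cutoff set 3 SD above the mean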). The following applies: OD615, 24 h, at 10 µM, stronger effect = higher value.
Assay [10] is described as follows: S. cerevisiae growth inhibition in restrictive medium, OD615, pilot screen, restrictive growth control, yeast lifespan reduction project (AID 706;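 active = growth inhibition above a set limit, 3 SD over mean compound inhibition, in both replicates, cut at about 43% in these data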;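 also: modified DeaD lifespan yeast strain shifted to restrictive glucose medium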). Particulars: OD615, 48 h, at 10 µM, stronger effect = higher value.
A short description of assay [11]: doxorubicin toxicity protection in MRP-1 cells – H69AR cells, CellTiter-Glo, duplicate, MRP-1 activator project, pilot screen (AID 807;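 active = viability increase at or above a cutoff of the median across tested compounds plus 3 SD, cut at about 8.5% in these data, passing the limit was not always enough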;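 also: compound pretreatment 18-22 h then 72 h combined with doxorubicin; 0% = doxorubicin alone and 100% = vehicle without doxorubicin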). Particulars: H69AR viability with doxorubicin, CellTiter-Glo luminescence; at 10 µM; stronger effect = higher value.
The nature of assay [12]: viability of HCT116 without oncogenic beta-catenin – human colon tumor cells, pilot screen (AID 823;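 active = cell viability at or below a set limit in both duplicate runs, the limit being the all-compound median minus 4 SD, cut at about 23% in these data, passing the limit was not always enough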;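 also: 0% = wells killed by 20 µM Hyamine and 100% = untreated DMSO cell wells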). The following applies: HCT116 beta-catenin knockout viability, CellTiter-Glo, 60 h; at 10 µM; stronger effect = lower value.
Assay [13] in a line: viability of PTEN-null HCT116 cells – cell-based, HCT116 clonal line, CellTiter-Glo, pilot screen (AID 824;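 active = viability at or below 27.92% in each of two runs, the all-compound median minus 4 SD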;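 also: 0% = 20 µM Hyamine control and 100% = vehicle cell control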). Particulars: HCT116 PTEN-deleted viability, 60 h, at 10 µM, stronger effect = lower value.
A short description of assay [14]: RAM pathway blockade in budding yeast – dse1pr::URA3 reporter, 5-FOA selection, pilot screen (AID 869;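 active = inhibition over a set limit, the all-compound mean plus 3 SD, in both replicate runs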;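 also: 0% = DMSO wells with no growth and 100% = 10 µM 1-NA-PP1 with full growth; RAM network block rescues cells from 5-FOA so hits raise OD615 growth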). Particulars: S. cerevisiae dse1pr::URA3 5-FOA growth, OD615, 2 d; at 10 µM; stronger effect = higher value; strain carries analog-sensitive mutant Cbk1 kinase.
Assay [15] in a line: RAM signaling pathway blockade in yeast – S. cerevisiae, Pdr1DBD-CYC8 efflux-inhibited sensitized strain, primary screen (AID 1298;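 active = RAM network inhibition above 8.4% in each of two replicates, 3 SD over the compound average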;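 also: 0% = DMSO untreated cells without growth and 100% = 10 µM 1-NA-PP1 full growth; higher means more yeast growth rescued from 5-FOA killing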). Particulars: S. cerevisiae cbk1-as DSE1-URA3 strain, 5-FOA growth OD615, 2 d; at 50 µM; stronger effect = higher value.
The mark [16] stands for this setting: H69AR cells + 2 uM doxorubicin, measured here: viability with 2 uM doxorubicin, stronger effect = lower value.
Where [17] appears, read: H69AR cells, compound alone cytotoxicity.

This is an account of results in PubChem BioAssay.

The structures appear in SMILES notation. Results filed as inconclusive are left out. Active and inactive are the calls of the source.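 The calls were made as follows, unless noted: active = viability loss from added drug above about 55%, and viability with drug at most 40%, in both replicates (limit read from the data, passing the limit was not always enough); inconclusive = both conditions met in only one replicate; inactive = neither replicate meets both conditions.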

Receptor tyrosine-protein kinase erbB-2 (Homo sapiens), sequence (P04626 whole entry, looked up): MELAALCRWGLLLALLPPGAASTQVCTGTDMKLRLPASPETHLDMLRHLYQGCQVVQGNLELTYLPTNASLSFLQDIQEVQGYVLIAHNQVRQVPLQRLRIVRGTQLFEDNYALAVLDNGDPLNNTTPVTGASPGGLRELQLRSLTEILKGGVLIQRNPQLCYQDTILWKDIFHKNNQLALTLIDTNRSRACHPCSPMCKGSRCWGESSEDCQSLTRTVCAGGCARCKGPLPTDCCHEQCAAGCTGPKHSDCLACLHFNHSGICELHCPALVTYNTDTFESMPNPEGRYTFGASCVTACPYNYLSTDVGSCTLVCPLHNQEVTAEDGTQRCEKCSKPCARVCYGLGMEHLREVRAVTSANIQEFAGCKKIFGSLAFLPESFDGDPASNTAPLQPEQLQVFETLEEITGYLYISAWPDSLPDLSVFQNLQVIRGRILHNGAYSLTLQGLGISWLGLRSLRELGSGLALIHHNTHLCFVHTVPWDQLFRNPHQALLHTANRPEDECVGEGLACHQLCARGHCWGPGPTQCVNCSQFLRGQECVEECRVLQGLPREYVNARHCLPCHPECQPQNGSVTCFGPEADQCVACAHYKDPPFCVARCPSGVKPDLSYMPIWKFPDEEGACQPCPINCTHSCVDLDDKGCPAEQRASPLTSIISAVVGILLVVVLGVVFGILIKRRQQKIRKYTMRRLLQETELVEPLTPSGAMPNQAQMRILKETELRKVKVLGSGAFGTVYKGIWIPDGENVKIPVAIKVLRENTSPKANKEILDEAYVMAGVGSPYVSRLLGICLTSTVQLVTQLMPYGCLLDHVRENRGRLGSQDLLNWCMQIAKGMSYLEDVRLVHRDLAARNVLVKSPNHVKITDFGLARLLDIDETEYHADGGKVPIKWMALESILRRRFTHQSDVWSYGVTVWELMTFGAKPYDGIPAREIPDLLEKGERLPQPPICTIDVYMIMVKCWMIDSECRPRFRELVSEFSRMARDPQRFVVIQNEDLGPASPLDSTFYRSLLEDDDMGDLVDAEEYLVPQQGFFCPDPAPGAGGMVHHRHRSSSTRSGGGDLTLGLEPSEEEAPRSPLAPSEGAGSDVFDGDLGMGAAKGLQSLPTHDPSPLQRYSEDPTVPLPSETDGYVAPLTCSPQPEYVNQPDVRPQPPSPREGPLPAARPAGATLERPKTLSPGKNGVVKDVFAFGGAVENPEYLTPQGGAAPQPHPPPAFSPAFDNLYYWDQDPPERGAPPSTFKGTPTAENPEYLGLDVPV

Broadly, the viability is a read-out of living cells in per cent, often relative to untreated cells. For orientation: inhibition means the drop in the measured response relative to a control, in per cent. As for `CC1=C(C(N)=O)C(c2ccccn2)n2nc(-c3ccccc3Cl)nc2N1` (stereo not given), the viability in assay [1] was 98%; in assay [3], 98% (inactive); in assay [4], 103% (inactive); in [5] it was 91.6% (inactive); in assay [6] (setting [16]), 85.4%; in assay [6] (setting [17]), 91.6%. The viability was 101% (inactive) in assay [12] and 91.7% (inactive) in assay [13]. For the same compound, the Her2 level in assay [2] was 114% (inactive). In [6] (H69AR cells + 2 uM doxorubicin), the differential viability (reversal) is 6.15% (inactive). The inhibition in [7] is -2% (inactive); in assay [8], -4.17% (inactive); in [14] it was 1% (inactive). Also, the growth inhibition is -13.8% (inactive) in assay [9] and -3.02% (inactive) in assay [10]. Further, the viability increase in assay [11] is -2.25% (inactive). For the same compound, the RAM network inhibition in [15] was 3.22% (inactive).
On to `Cc1csc(NC(=O)C(Cc2ccccc2)n2cccc2)n1` (stereo not given), for which the viability in assay [1] is 91.5%; in assay [3], 91.5% (inactive); in assay [4], 101% (inactive); in [5] it was 87.6% (inactive); in assay [6] (setting [16]), 82.4%; in [6] (setting [17]), 87.6%. Also, the viability in assay [12] is 73.8% (inactive); in [13], 73.1% (inactive). Further, the Her2 level in [2] is 87% (inactive). Further, the differential viability (reversal) in [6] (H69AR cells + 2 uM doxorubicin) is 5.21% (inactive). The inhibition in [7] was -3.73% (inactive); in assay [8], 6.56% (inactive); in assay [14] it was 1.32% (inactive). Further, the growth inhibition in [9] was -13.9% (inactive); in assay [10], -8.47% (inactive). Further, the viability increase in [11] was -5.96% (inactive). Further, the RAM network inhibition in assay [15] was 6.15% (inactive).
`CCN1CCN(Cc2ccc(NC(=O)Nc3ccccc3)cc2)CC1`: the viability is 82% in assay [1]; 82% (inactive) in [3]; 82.5% (inactive) in [4]; 88.7% (inactive) in assay [5]; 89.3% in assay [6] (setting [16]); 88.7% in assay [6] (setting [17]). For the same compound, the viability is 103% (inactive) in assay [12] and 98.7% (inactive) in assay [13]. The Her2 level in [2] was 106% (inactive). The differential viability (reversal) in [6] (H69AR cells + 2 uM doxorubicin) is -0.57% (inactive). The inhibition is 2.82% (inactive) in assay [7], 0.33% (inactive) in assay [8] and 1.09% (inactive) in [14]. For the same compound, the growth inhibition in assay [9] and in assay [10] was -11.3% (inactive) each time. Moreover, the viability increase in assay [11] is 0.37% (inactive). Besides, the RAM network inhibition in [15] was 1.93% (inactive).
Regarding `CCc1cc(=O)n2[nH]c(C)c(-c3ccccc3OC)c2n1`, the viability was 80.5% in [1]; 80.5% (inactive) in [3]; 91.3% (inactive) in assay [4]; 100% (inactive) in assay [5]; 95% in assay [6] (setting [16]); 100% in assay [6] (setting [17]). For the same compound, the figures for the viability in assay [12] and in assay [13] were 98.6% (inactive) and 105% (inactive), respectively. In addition, the Her2 level in [2] was 106% (inactive). In assay [6] (H69AR cells + 2 uM doxorubicin), the differential viability (reversal) is 5.22% (inactive). In addition, the inhibition in assay [7] is 0.13% (inactive); in assay [8], -6.83% (inactive); in assay [14], 2.31% (inactive). The growth inhibition in [9] was -1.09% (inactive); in [10], 0.365% (inactive). For the same compound, the viability increase in [11] is -3.04% (inactive). Moreover, the RAM network inhibition in assay [15] was 1.78% (inactive).
Take `CCOC(=O)c1cc2c(=O)n3ccccc3nc2n(Cc2ccccc2)c1=N`: the viability is 77% in assay [1]; 77% (inactive) in assay [3]; 84.2% (inactive) in assay [4]; 83.8% (inactive) in [5]; 88.3% in assay [6] (setting [16]); 83.8% in assay [6] (setting [17]). In addition, the viability is 77.1% (inactive) in assay [12] and 71.1% (inactive) in [13]. Further, the Her2 level in [2] was 75.5% (inactive). In addition, the differential viability (reversal) in assay [6] (H69AR cells + 2 uM doxorubicin) is -4.5% (inactive). Further, the results for the inhibition in assay [7], in assay [8] and in assay [14] were -4.86% (inactive), -3.28% (inactive) and 2.4% (inactive), respectively. In addition, the growth inhibition in assay [9] is -1.11% (inactive); in assay [10] it was -8.62% (inactive). The viability increase in assay [11] is -3.3% (inactive). The RAM network inhibition in assay [15] is 0.09% (inactive).
